Lmaj promast: inhibitors of Leishmania major promastigote growth | Leishmania major promastigotes, resazurin fluorescence viability | inhibition, % at 10 µM | 200,000 compounds, 9% hits; in the data active = inhibition above about 50%;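 also: promastigotes grown with compound for 44 hours at 28 °C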
HCT116 bCat-KO: beta-catenin-lacking colon tumor cell growth suppression | AID 818 | 140,000 compounds, 1.5% hits | HCT116 beta-catenin knockout viability, CellTiter-Glo, 60 h; hits give low values | viability, % at 10 µM;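 active = viability at or under a set limit, the compound median less 4 SD, cut at about 6% in these data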;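 also: 0% = Hyamine 1622 control at 20 µM and 100% = untreated cell control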
HCT116 PTEN-null: growth suppressors of cells with PTEN tumor suppressor deletion; HCT116 PTEN-null viability, CellTiter-Glo, 60 h; hits give low values; viability, % at 10 µM; 140,000 compounds, 1.2% hits;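 active = viability at or below a set limit, 4 SD under the median of all tested compounds, cut at about 3.7% in these data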;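 also: PTEN knockout HCT116 line with beta catenin targeted HCT116 as companion control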
p97 inhibitor: inhibitors of human p97 ATPase; AID 1481; P55072; inhibition, % at 8 µM; 220,000 compounds, 0.42% hits; recombinant p97 ATPase, Kinase-Glo ATP luminescence, 3 h; in the data active = inhibition above about 15%;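 also: 0% = DMSO vehicle and 100% = wells lacking enzyme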
ROMK primary: modulators of human ROMK potassium channel; P48048; Tet-inducible ROMK, thallium flux fluorescence; actives lie on both sides; B-score at 10 µM; 130,000 compounds, 2% hits;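 active = signal ratio slope over the read window, or its plate-corrected B-score, at least 3 SD from the plate mean, either direction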;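 also: B-score of the F/F0 ratio slope over 7 to 12 s after thallium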
Target sequence (P48048 whole entry, looked up): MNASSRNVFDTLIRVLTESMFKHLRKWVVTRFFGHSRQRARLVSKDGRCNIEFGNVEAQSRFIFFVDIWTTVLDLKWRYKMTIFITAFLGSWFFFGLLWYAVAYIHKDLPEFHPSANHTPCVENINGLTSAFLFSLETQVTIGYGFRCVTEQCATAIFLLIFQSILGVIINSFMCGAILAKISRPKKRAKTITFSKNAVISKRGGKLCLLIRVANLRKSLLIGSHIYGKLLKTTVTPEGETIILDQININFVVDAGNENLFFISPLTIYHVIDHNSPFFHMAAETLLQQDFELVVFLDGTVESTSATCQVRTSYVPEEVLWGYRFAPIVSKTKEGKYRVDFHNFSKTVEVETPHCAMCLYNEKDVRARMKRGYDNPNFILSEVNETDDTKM
INS promoter inh: TRM-6 insulin promoter activity inhibition; AID 1273; inhibition, % at 2 µM; TRM-6 cells (human fetal islet line), insulin promoter-eGFP reporter, imaging; reporter expression induced with tamoxifen; 130,000 compounds, 0.9% hits;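 active = inhibition above the mean plus 3 SD, with well images judged a real hit on visual review, cut at about 60% in these data, passing the limit was not always enough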
* = called active by the depositor; . = not tested or not shown. Only some compounds are listed: those with a hit (about 10% of all), similar ones and a draw of the others.

SMILES	Lmaj promast	HCT116 bCat-KO	HCT116 PTEN-null	p97 inhibitor	ROMK primary	INS promoter inh
Cc1ccn2c(Nc3ccccc3C)c(-c3ccccn3)nc2c1	101*	.	.	1	0.21	7
Cc1ccc(OCC(=O)O/N=C(\N)Cc2ccc([N+](=O)[O-])cc2)cc1C	.	.	.	-4	-1.9	.
C=CCn1c(=NC(=O)C2CC2)sc2cc(NC(C)=O)ccc21	2	99	108	1	.	.
Cc1ccc(S(=O)(=O)NCCC(=O)Nc2ccc(Cl)c(Cl)c2)cc1	12	91	89	-5	.	38
c1ccc(-c2n[nH]c(-c3ccccc3)c2-c2nc3ccccc3[nH]2)cc1	92*	86	77	4	.	-43
CCOC(=O)C1(Cc2ccc(Cl)cc2)CCN(CCCn2cccn2)CC1	85*	.	.	-1	-0.2	-44
CN(C)CCCN1C(=O)C(O)=C(C(=O)c2cc3ccccc3o2)C1c1ccccn1 (stereo unspecified)	.	.	.	.	-0.12	.
Cc1cc([N+](=O)[O-])ccc1N=Nc1c(N)[nH]n(-c2ccccc2)c1=O	-5	.	.	9	0.1	11
Cc1ccc(C)n1-n1c(C)nc2scc(-c3cccs3)c2c1=O	15	84	81	15*	.	.
O=C(NC(NC(=S)Nc1c(Cl)cccc1Cl)C(Cl)(Cl)Cl)OCc1ccccc1 (stereo unspecified)	98*	57	45	10	-0.8	41
Cc1ccc(N2CCN(C(=O)NC3CCCCC3)CC2C)cc1 (stereo unspecified)	.	.	.	1	.	.
Cc1cc(-c2ccc(Cl)cc2Cl)c(C#N)c(=O)[nH]1	.	.	.	7	-0.79	.
CC1=C(C#N)C(c2cccnc2)C2=C(CC(c3ccc(Cl)cc3)CC2=O)N1 (stereo unspecified)	100*	81	82	-1	.	43
COCC(=O)Nc1ccc(S(=O)(=O)NCCc2ccccc2)cc1	-4	86	92	-2	.	100*
CCCCNC(=O)c1cc2cc(CC)ccc2[nH]1	.	.	.	2	0.52	.
COc1ccc(CCNC(=O)COC(=O)/C=C/c2cccs2)cc1	-6	.	.	3	-0.025	0
CN(C)S(=O)(=O)N1CCC(Oc2ccc(C(=O)NCC(C)(C)CO)cc2)CC1	-1	.	.	0	-0.13	.
CCOC(=O)CN1C(=O)S/C(=C/c2ccc3c(c2)n(C)c(=O)n3C)C1=O	69*	76	77	-2	.	-75
N#CCc1ccc(NC(=O)/C=C/c2ccc([N+](=O)[O-])o2)cc1	101*	.	.	10	-0.63	-440
Cc1nc2cc(-c3ccccc3)nn2c(C)c1CCC(=O)N1CCN(c2ccccc2)CC1	87*	52	47	0	.	.
CC1=CCC2C(=O)N(CCc3c[nH]c4ccccc34)C(=O)C2C1 (stereo unspecified)	98*	80	85	-4	-0.19	-57
Cc1cc(N)n2ncc(-c3cccc(Br)c3)c2n1	41	71	80	4	0.3	93*
Cc1ccc2c(c1)C(=NC1CCCCC1)c1cc3ccccc3nc1-2	6	55	51	0	.	91*
CC(C)c1cc(NC(=O)c2ccccc2)cc(C(C)C)c1O	5	.	.	1	-1.3	.
COc1ccccc1N1CCN(c2ncc(C(=O)N3CCN(c4cccc(Cl)c4)CC3)c3ccccc23)CC1	62*	.	.	4	-0.064	-55
SMILES	Lmaj promast	HCT116 bCat-KO	HCT116 PTEN-null	p97 inhibitor	ROMK primary	INS promoter inh
CNc1ccccc1C(C)(C)c1cc(-c2cccc([N+](=O)[O-])c2)no1	16	.	.	-7	-1.1	.
Cc1ccccc1CN(c1ccc(C(=O)Nc2ccccc2C(=O)NCc2ccco2)cc1)S(C)(=O)=O	81*	91	86	7	1.1	7
COc1ccccc1CNC(=O)c1c(N)n(CCCN2CCOCC2)c2nc3ccccc3nc12	51*	11	8	-4	.	-19
Cc1cccc(Oc2ncnc(N)c2[N+](=O)[O-])c1C	-4	95	93	3	.	.
COC(=O)c1ccc(-c2nc3ccccc3[nH]2)cc1	39	68	67	-10	-0.55	64*
Cc1nn(C(=O)c2nn(C)cc2[N+](=O)[O-])c(C)c1Br	-6	.	.	7	0.1	-14
O=C(NNC(=S)NC(=O)C12CC3CC(CC(C3)C1)C2)c1ccncc1	78*	17	16	8	.	.
Cc1nc(C)c(C(=O)Nc2ccc(Oc3ccccc3)cc2)o1	76*	40	66	-5	-1.2	-38
O=[N+]([O-])c1cc(/C=N/O)ccc1Sc1ccccc1	78*	86	93	-5	0.65	14
CCCCn1c(NC(C)CC)nc2c1c(=O)[nH]c(=O)n2C (stereo unspecified)	0	97	94	2	0.2	65
Cc1c(-c2ccccc2)oc2c(C(=O)N3CCN(c4ccccc4F)CC3)cccc2c1=O	0	84	68	5	-3	-56
CCOc1cccc(N(C(=O)C2COc3ccccc3O2)C(C(=O)NC2CCCCC2)c2ccc(O)cc2)c1 (stereo unspecified)	82*	69	68	4	-0.15	57
CC(C)Cc1cc(C(=O)NCc2cccs2)no1	-10	88	93	2	.	100*
O=S(=O)(c1ccc2c(c1)C(=NO)c1cc(S(=O)(=O)N3CCCCC3)ccc1-2)N1CCCCC1	42	0.9*	1.6*	-6	-0.82	-46
O=C(Cc1c[nH]c2ccccc12)NNC(=O)c1ccccc1	-3	98	95	1	0.15	.
Cc1cc(/C=C2\SC(=Nc3ccccc3)NC2=O)c(C)n1-c1ccc(S(N)(=O)=O)cc1	3	14	13	11	.	21
CCSc1nnc(NC(=O)c2ccccc2C)s1	-6	.	.	3	-0.0067	38
CCC(C)C(NC(=O)OCc1ccccc1)C(=O)NC(Cc1ccc(O)cc1)C(=O)OC (stereo unspecified)	20	.	.	3	-0.93	.
COc1ccccc1NC(=S)N(CCc1nc2cc(C)c(C)cc2[nH]1)Cc1cccnc1	57*	84	83	-1	.	-36
CC1CCCN(CCOCCOc2ccc(Cl)cc2Br)C1 (stereo unspecified)	98*	5.3*	8	0	-2.6	11
CC(=O)NCCCc1nc2ccccc2n1Cc1ccccc1F	.	.	.	3	0.28	.
COc1ccc(CCN2C(=O)CC(Cc3ccc(Br)cc3)C2=O)cc1OC (stereo unspecified)	56*	69	70	-8	.	-26
c1ccc2c(N3CCCCC3)nc(N3CCCC3)nc2c1	99*	47	43	-5	.	8
Cc1ccccc1NC(=S)NNC(=O)c1csc2c1CCC(C)C2 (stereo unspecified)	-6	69	65	-5	0.44	-32
Cc1cc(C)c(S(=O)(=O)NC2CCN(Cc3ccccc3)CC2)c(C)c1	.	.	.	-1	.	.
CC1CC(OC(=O)CN2CCCCC2)CC(C)(C)C1 (stereo unspecified)	.	.	.	0	.	.
Cc1ccn2cc(-c3ccc(NC(=O)c4ccco4)cc3)nc2c1	68*	71	76	-6	.	14
COc1ccc(CC2(CO)CCN(Cc3cc4ccccc4o3)CC2)cc1	79*	.	.	1	-0.96	.
